Molecules are shown by their SMILES. In all, about 69,000 compounds went through this assay and about 420 (0.61%) showed an effect of 50% or more. For the sample, strong results were picked, then their nearest neighbours and some compounds at random.

In the test the target is T1, Histidine--tRNA ligase (Leishmania infantum) (UniProt A4I591).
T1 sequence (whole entry): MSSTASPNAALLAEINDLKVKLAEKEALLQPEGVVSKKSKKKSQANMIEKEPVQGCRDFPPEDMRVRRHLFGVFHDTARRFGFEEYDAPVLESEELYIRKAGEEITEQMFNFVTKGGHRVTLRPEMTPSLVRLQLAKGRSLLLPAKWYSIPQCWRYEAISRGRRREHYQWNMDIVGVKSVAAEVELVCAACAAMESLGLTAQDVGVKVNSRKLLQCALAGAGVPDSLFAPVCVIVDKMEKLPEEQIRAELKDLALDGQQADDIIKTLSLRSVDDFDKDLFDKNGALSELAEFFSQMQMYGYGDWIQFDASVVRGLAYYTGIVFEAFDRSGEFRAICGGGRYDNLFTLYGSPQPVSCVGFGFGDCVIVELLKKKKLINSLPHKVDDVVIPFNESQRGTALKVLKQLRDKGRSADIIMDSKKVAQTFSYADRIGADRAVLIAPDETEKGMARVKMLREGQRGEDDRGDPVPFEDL
Kind of test: Leishmania infantum Histidine tRNA synthetase (LdHisRS). The format is functional. Also noted: scale not given: in the data most compounds retested in dose-response had high values. To be noted: 30 µM.
Take `COc1ccc2c(c1)c(C(=O)Nc1nnn[nH]1)cn2C`: the Percent Effect came to 18.8%.
Consider `O=C1[C@H]2CN(Cc3ccccn3)C[C@H]2CN1c1ccsc1`, for which the Percent Effect was 6.42%.
The same measure for `O=C1[C@@H]2CCN(C3CCC3)C[C@@H]2OCCN1Cc1ccncc1`: 17.2%; for `CNCCc1nc2cc(Cl)ccc2[nH]1`: 14.6%; for `COc1ccc(CCN)cc1-c1ccc(C(N)=O)cc1`: 71.8%.
On to `O=C1[C@H]2CN(CC3CC3)C[C@H]2CN1c1ccsc1`, for which the Percent Effect is 3.01%.
The same measure for `Clc1cc(CN2CCCN3CCCC3C2)c2ncccc2c1` (stereo not given): 62.9%; for `c1cnc(N2CCO[C@H]3CN(CC4CCOCC4)C[C@H]32)nc1`: 11.7%; for `CNc1ncccc1CN1CCN2CCN(C)CC2C1` (stereo not given): 6.33%.
The same measure for `c1cc(COC[C@]23COC[C@H]2CN(Cc2ccsc2)C3)ccn1`: 10.1%; for `CNC(=O)[C@H]1C[C@@H]2CN(c3cc(OC)ncn3)C[C@@H]2N1C(C)C`: -7.02%.
The same measure for `Cc1cccc2cc(CN3CCCN4CCC[C@H]4C3)c(=O)[nH]c12`: 17.5%; for `Cc1noc(C)c1CN1CC[C@H]2OCC[C@@]2(C(=O)N2CCCO2)C1`: 17.6%; for `CNCCc1nc2cc(F)ccc2[nH]1`: 55.3%.
In the case of `COc1ccc(CCN)cc1-c1ccc(O)cc1`, the Percent Effect was determined as -4.22%.
The result for `COc1ccc2c(c1)c(C(=O)Nc1nnn[nH]1)cn2C(C)C` reads 52.1%.
As for `COc1ccc2c(c1)c(C(=O)Nc1n[nH]c(C(C)C)n1)cn2C(C)C`, the Percent Effect is 22.9%.
On to `CCNCCc1nc2cc(F)ccc2[nH]1`, for which the Percent Effect was 25.8%.
Regarding `CN1C(Cn2cccn2)C[C@@H]2CN(Cc3cccnc3)CC[C@@H]21` (stereo not given in full), the Percent Effect worked out at 13.7%.
The result for `COc1ccc(CCN)cc1-c1ccc(S(C)(=O)=O)cc1` reads 23.9%.

For the origin of these results see ChEMBL document CHEMBL3988442, “University of Dundee, Small-Polar-MMV Screening Library” (2021).
